Reference: PubChem BioAssay (Tox21)
“And” between values parts separate entries of the source, which are not always exact repeats. Equal entries are not always repeated. Inconclusive results are not listed. The source made the active and inactive calls. Unless noted, calls follow the shape of the dose curve; as a rule, active = well fitted curve in the direction sought with a large enough effect in the repeat runs; inconclusive = weak or mixed curves; inactive = no such curve, though single readings can be large; an effect the other way counts as inactive or inconclusive.

Legend:
[1] = target: Luciferin 4-monooxygenase (Photinus pyralis) (UniProt P08659); assay: qHTS assay to identify small molecule inhibitors of firefly luciferase (AID 1224835); also: nearly all actives have a fitted effect of over 25% in size; also: potency is read from the fitted curve at half-maximal effect; as to activity change, negative = inhibition: series mostly up to about 120 µM
Sequence of Luciferin 4-monooxygenase (Photinus pyralis) (P08659 whole entry, looked up): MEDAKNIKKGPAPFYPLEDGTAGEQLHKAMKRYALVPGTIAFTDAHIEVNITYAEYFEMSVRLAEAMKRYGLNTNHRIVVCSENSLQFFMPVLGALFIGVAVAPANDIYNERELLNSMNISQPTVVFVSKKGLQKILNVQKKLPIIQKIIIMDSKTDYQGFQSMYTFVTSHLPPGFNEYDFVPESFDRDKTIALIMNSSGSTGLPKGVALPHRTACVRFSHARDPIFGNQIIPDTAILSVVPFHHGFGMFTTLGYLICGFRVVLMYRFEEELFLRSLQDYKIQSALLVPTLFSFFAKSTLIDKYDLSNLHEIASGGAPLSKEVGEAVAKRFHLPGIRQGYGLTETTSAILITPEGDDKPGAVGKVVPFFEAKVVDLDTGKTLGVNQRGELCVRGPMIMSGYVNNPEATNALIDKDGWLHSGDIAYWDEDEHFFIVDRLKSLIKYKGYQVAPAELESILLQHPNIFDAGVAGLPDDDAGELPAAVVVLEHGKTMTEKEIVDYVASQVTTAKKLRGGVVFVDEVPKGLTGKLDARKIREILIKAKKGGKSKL
How it was run: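 Inhibition of purified Photinus luciferase is measured by luminescence. Substrate levels (D-luciferin, ATP) sit at their KM values. Each compound is tested in a concentration series.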

[2] = qHTS assay to identify small molecule agonists of the constitutive androstane receptor (CAR) signaling pathway - cell viability counter screen (AID 1224836); also: nearly all actives have a fitted effect of over 45% in size; also: potency is read from the fitted curve at half-maximal effect; as to viability change, negative = cytotoxic: series mostly up to about 92 µM
How it was run: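 Viability read-out: CellTiter-Fluor fluorescence after 23 h compound exposure at 37 C/5% CO2 in double-stable HepG2-CYP2B6-hCAR cells, with PK11195 present at 0.75 uM final; compounds tested in 15-point titration.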

[3] = qHTS assay to identify small molecule antagonists of the constitutive androstane receptor (CAR) signaling pathway - cell viability counter screen (AID 1224837); also: series mostly up to about 92 µM; nearly all actives have a fitted effect of over 45% in size
How it was run: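 Read-out: CellTiter-Fluor fluorescence after 23 hr at 37 C/5% CO2. Cells: HepG2 double-stable for hCAR and CYP2B6-2.2kb. Compounds tested at 15 concentrations in the presence of CITCO, final concentration 50 nM.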

[4] = target: Thyrotropin receptor (Homo sapiens) (UniProt P16473); assay: qHTS assay to identify small molecule agonists of the thyroid stimulating hormone receptor (TSHR) signaling pathway (AID 1224843; calls by dose curve; also: nearly all actives have a fitted effect of over 45% in size)
Sequence of Thyrotropin receptor (Homo sapiens) (P16473 whole entry, looked up): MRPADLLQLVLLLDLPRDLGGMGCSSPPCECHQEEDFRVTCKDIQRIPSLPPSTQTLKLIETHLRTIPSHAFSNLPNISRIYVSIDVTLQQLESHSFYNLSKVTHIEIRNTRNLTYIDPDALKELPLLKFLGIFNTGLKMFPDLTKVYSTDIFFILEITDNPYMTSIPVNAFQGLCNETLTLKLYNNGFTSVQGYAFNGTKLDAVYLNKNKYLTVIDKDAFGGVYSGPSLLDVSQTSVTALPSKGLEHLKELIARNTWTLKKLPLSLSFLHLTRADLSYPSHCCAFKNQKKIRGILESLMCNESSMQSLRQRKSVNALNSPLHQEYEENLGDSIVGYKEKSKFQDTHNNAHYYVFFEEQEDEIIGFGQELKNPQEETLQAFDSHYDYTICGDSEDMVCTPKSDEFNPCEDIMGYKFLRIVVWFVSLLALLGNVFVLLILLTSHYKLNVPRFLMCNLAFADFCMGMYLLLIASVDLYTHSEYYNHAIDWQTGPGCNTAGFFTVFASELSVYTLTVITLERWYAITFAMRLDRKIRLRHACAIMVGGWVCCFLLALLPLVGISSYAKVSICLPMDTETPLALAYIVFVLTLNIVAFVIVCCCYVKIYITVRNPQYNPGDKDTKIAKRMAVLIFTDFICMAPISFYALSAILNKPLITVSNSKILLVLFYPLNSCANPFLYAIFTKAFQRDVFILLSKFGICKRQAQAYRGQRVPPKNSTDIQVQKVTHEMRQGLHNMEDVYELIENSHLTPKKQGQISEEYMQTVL
How it was run: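 A cell-based cAMP HTRF format was run in TSHR-transfected HEK293 cells, 800 per well. Treatment: 30 min, room temperature. Detection: 1 h with labelled cAMP and anti-cAMP cryptate. Concentration-response over 15 points, three replicates.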

[5] = qHTS assay to identify small molecule antagonists of the estrogen related receptor signaling pathway with the pleiotropic PPARgamma coactivator (PGC) from Tox21 10K library - cell viability counter screen (AID 1224840; active = well fitted cell-killing curve with a large enough effect in the repeat runs, not every such curve was filed as active; also: nearly all actives have a fitted effect of over 40% in size)
How it was run: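 Fluorescence read-out of CellTiter-Fluor viability reagent, added after cells had been exposed to compound in DMSO for 17.5 h at 37 C; 30 min development at 37 C/5% CO2. Cells: PGC/ERR line, 2,000/well.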

[6] = qHTS assay to identify small molecule agonists of the hypoxia (HIF-1) signaling pathway - cell viability counter screen (AID 1224844; calls by dose curve; also: nearly all actives have a fitted effect of over 50% in size; also: potency is read from the fitted curve at half-maximal effect)
How it was run: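 CellTiter-Glo luminescence read-out, 30 min RT, taken in the same wells as the beta-lactamase HRE reporter assay; HRE-bla ME-180 cells, 0.5% dialyzed FBS, 17 hr compound treatment at 37C, 5% CO2.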

[7] = target: Nuclear receptor subfamily 1 group I member 3 (Homo sapiens) (UniProt Q14994); assay: qHTS assay to identify small molecule antagonists of the constitutive androstane receptor (CAR) signaling pathway (AID 1224838);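 also: HepG2 cells stably expressing hCAR with CYP2B6 luciferase reporter stimulated by CITCO; nearly all actives have a fitted effect of over 40% in size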; also: potency is read from the fitted curve at half-maximal effect
Sequence of Nuclear receptor subfamily 1 group I member 3 (Homo sapiens) (Q14994 whole entry, looked up): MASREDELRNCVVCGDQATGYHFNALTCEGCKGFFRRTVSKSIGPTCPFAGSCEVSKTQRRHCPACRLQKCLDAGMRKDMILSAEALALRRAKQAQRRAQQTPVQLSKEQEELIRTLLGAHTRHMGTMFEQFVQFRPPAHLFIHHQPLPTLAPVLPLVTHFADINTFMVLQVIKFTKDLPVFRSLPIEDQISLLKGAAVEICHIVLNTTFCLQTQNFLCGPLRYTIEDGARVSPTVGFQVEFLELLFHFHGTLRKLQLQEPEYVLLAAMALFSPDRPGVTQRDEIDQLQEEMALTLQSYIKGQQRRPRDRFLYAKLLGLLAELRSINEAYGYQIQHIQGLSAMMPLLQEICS
How it was run: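 Read-out: ONE-Glo luciferase luminescence after 30 min at room temperature. HepG2-CYP2B6-hCAR double-stable cells, compounds in 15-point titration plus 50 nM CITCO final, 24 h at 37 C/5% CO2.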

[8] = target: Nuclear receptor subfamily 1 group I member 3 (Homo sapiens) (UniProt Q14994); assay: qHTS assay to identify small molecule agonists of the constitutive androstane receptor (CAR) signaling pathway (AID 1224839); also: nearly all actives have a fitted effect of over 15% in size; also: potency is read from the fitted curve at half-maximal effect;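 as to activation: HepG2 cells stably carrying human CAR and a CYP2B6 luciferase reporter; series mostly up to about 92 µM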
How it was run: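 Luminescence read-out (ONE-Glo, 30 min, room temperature) from double-stable HepG2-CYP2B6-hCAR cells exposed 24 h to 15-point compound series in presence of 0.75 uM PK11195 final.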

[9] = qHTS assay to identify small molecule agonists of the estrogen related receptor signaling pathway with the pleiotropic PPARgamma coactivator (PGC) from Tox21 10K library (AID 1224842); also: nearly all actives have a fitted effect of over 15% in size; also: potency is read from the fitted curve at half-maximal effect
How it was run: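 Luminescence from One-Glo (30 min, room temperature) measured after PGC/ERR cells had 18 h at 37 C with pinned compound (23 nL in DMSO). Cells had been seeded at 2,000 per well and pre-incubated 6 h.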

[10] = qHTS assay to identify small molecule antagonists of the estrogen related receptor signaling pathway with the pleiotropic PPARgamma coactivator (PGC) from Tox21 10K library (AID 1224841; call rule not given here; also: series mostly up to about 92 µM; actives are mostly falling curves and most rising ones were filed inactive; nearly all actives have a fitted effect of over 50% in size)
How it was run: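 Luminescence read-out (One-Glo luciferase reagent, 30 min at room temperature) from PGC/ERR cells exposed to DMSO-dissolved test compounds for 18 h at 37 C; cells, 2,000 per well, had been preincubated 6 h before compound transfer.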
% is scaled to controls: 0 for no effect and ±100 for the full control effect.

CCOc1cc(N)c(Cl)cc1C(=O)NCC1CN(Cc2ccc(F)cc2)CCO1 (configuration not stated)
inactive: Potency [1] | Potency [2] | Potency [3] | Potency [4]

CCC1(C)CC(=O)NC1=O (configuration not stated)
inactive: Potency [1] | Potency [2] | Potency [3] | Potency [5] | Potency [6]

CCCCCC=CCC=CCCCCCCCC(=O)OCC
inactive: Potency [1] | Potency [2] | Potency [7] | Potency [8] | Potency [5] | Potency [4] | Potency [6]

C[Si]1(C)O[Si](C)(C)O[Si](C)(C)O1
inactive: Potency [1] | Potency [2] | Potency [7] | Potency [5] | Potency [9] | Potency [4] | Potency [6]

CCn1cc(C(=O)O)c(=O)c2cc(F)c(N3CCNCC3)nc21
inactive: Potency [1] | Potency [2] | Potency [3] | Potency [4] | Potency [6]

COC(=O)Nc1nc2ccc(C(=O)c3cccs3)cc2[nH]1
inactive: Potency [7] | Potency [4]
active: Potency [1] 15.5 µM | Potency [2] 11.9 µM

COCc1c(C(C)C)nc(C(C)C)c(/C=C/[C@@H](O)C[C@@H](O)CC(=O)O)c1-c1ccc(F)cc1
inactive: Potency [1] | Potency [2] | Potency [8] | Potency [5] | Potency [4] | Potency [6]
active: Potency [7] 4.73 µM and 6.05 µM

COc1cc2c(cc1OC)-c1cc(=Nc3c(C)cc(C)cc3C)n(C)c(=O)n1CC2
active: Potency [9] 13.3 µM
inactive: Potency [1] | Potency [2] | Potency [7] | Potency [5] | Potency [10] | Potency [6]

Cn1c(=O)c2c(ncn2CC(=O)O)n(C)c1=O
inactive: Potency [1] | Potency [2] | Potency [3] | Potency [4] | Potency [6]

CC(CCO)CCc1ccccc1 (configuration not stated)
inactive: Potency [1] | Potency [2] | Potency [3] | Potency [5] | Potency [6]

Brc1cc(-c2ccc(Br)c(Br)c2Br)cc(Br)c1Br
active: Potency [8] 24 µM
inactive: Potency [1] | Potency [2] | Potency [7] | Potency [5] | Potency [6]

O=C(CS)OCCOC(=O)CS
inactive: Potency [1] | Potency [2] | Potency [7] | Potency [8] | Potency [5] | Potency [4]

O=C1OCCN1/N=C/c1ccc([N+](=O)[O-])o1
inactive: Potency [1] | Potency [2] | Potency [7] | Potency [8] | Potency [4] | Potency [6]

Cc1cc(C(=C2C=CC(=Nc3ccc(S(=O)(=O)O)cc3S(=O)(=O)O)C=C2)c2ccc(Nc3ccc(S(=O)(=O)O)cc3)cc2)ccc1N
active: Potency [1] 23.2 µM
inactive: Potency [2] | Potency [7] | Potency [8] | Potency [5] | Potency [6]

C/C=C(\C)C(=O)OCCC(C)CCC=C(C)C (configuration not stated)
inactive: Potency [1] | Potency [2] | Potency [3] | Potency [6]

CN1CCN(c2c(F)cc3c(=O)c(C(=O)O)cn4c3c2OCN4C)CC1
inactive: activity change, negative = inhibition [1] 2.58% [at 23.6 µM] | viability change, negative = cytotoxic [2] 0.256% [at 19 µM] | activity change, negative = cytotoxicity [3] -2.88% [at 19 µM] | activation [4] -2.64% [at 19 µM] | activity change, negative = cytotoxicity [6] 3.62% [at 15.8 µM]

CC(=O)Oc1ccc(C(=C2CCCCC2)c2ccc(OC(C)=O)cc2)cc1
inactive: Potency [1] | Potency [2] | Potency [3] | Potency [5] | Potency [4] | Potency [6]

CC(C)CCCCCCOC(=O)CCCCC(=O)OCCCCCCC(C)C
inactive: Potency [1] | Potency [2] | Potency [3] | Potency [5] | Potency [6]

CC(C)(O)c1ccccc1CC[C@@H](SCC1(CC(=O)O)CC1)c1cccc(/C=C/c2ccc3ccc(Cl)cc3n2)c1
inactive: Potency [1] | Potency [2] | Potency [3] | Potency [10] | Potency [9] | Potency [4] | Potency [6]

Cc1nc2ccccn2c(=O)c1CCN1CCC(C(=O)c2ccc(F)cc2)CC1
inactive: Potency [1] | Potency [2] | Potency [7] | Potency [5] | Potency [9] | Potency [6]

CC1CC(O)CC(C)(C)C1 (configuration not stated)
inactive: Potency [1] | Potency [2] | Potency [7] | Potency [5] | Potency [9] | Potency [4] | Potency [6]

Cc1oncc1C(=O)Nc1ccc(C(F)(F)F)cc1
inactive: Potency [2] | Potency [3] | Potency [4] | Potency [6]
active: Potency [1] 39.9 µM

COCC(O)CO (configuration not stated)
inactive: Potency [1] | Potency [2] | Potency [3] | Potency [4] | Potency [6]

Cc1cc(OI)c(C(C)C)cc1-c1cc(C(C)C)c(OI)cc1C
inactive: Potency [1] | Potency [2] | Potency [7] | Potency [8] | Potency [5] | Potency [4] | Potency [6]

COc1cc2[nH]c(=O)[nH]c(=O)c2cc1OC
inactive: Potency [1] | Potency [2] | Potency [7] | Potency [8] | Potency [5] | Potency [9] | Potency [4] | Potency [6]

O=C(NCCCN1CCOCC1)c1ccc(Cl)cc1
inactive: Potency [1] | Potency [2] | Potency [7] | Potency [5] | Potency [10] | Potency [4] | Potency [6]

CC(C)=CC=O
inactive: Potency [1] | Potency [2] | Potency [3] | Potency [6]

CO[C@@]12[C@H](COC(N)=O)C3=C(C(=O)C(C)=C(N)C3=O)N1C[C@@H]1N[C@@H]12
inactive: Potency [1] | Potency [8] | Potency [9]
active: Potency [2] 9.44 µM | Potency [7] 750 nM | Potency [6] 9.52 µM

CCCOC(=O)c1ccc(C(=O)OCCC)nc1
active: Potency [1] 35.6 µM
inactive: Potency [2] | Potency [8] | Potency [5] | Potency [4] | Potency [6]

Fc1c(F)c(F)c(Br)c(F)c1F
inactive: Potency [1] | Potency [2] | Potency [8] | Potency [5] | Potency [4] | Potency [6]

c1cc[c]([Bi]([c]2ccccc2)[c]2ccccc2)cc1
inactive: Potency [1] | Potency [2] | Potency [3] | Potency [5] | Potency [6]

C/C=C/C=C/CCCCCCCO
inactive: Potency [1] | Potency [2] | Potency [3] | Potency [4] | Potency [6]

CC#N
inactive: Potency [1] | Potency [2] | Potency [3] | Potency [5] | Potency [4] | Potency [6]

CC(=O)Oc1ccc2c(c1)CC[C@@H]1[C@@H]2CC[C@]2(C)[C@@H](O)CC[C@@H]12
active: Potency [1] 24.5 µM | Potency [8] 9.44 µM
inactive: Potency [2] | Potency [7] | Potency [10] | Potency [4] | Potency [6]
